We go through 37 molecules from PubChem BioAssay (NCATS).

The structures appear in SMILES notation. Where “and” joins values, the source holds several entries; their conditions need not be identical. Identical values can stand only once. Non-standard residues stand in square brackets, D forms with d. Residues, ends and D or L forms follow the SMILES beside them. *: point of attachment. Nva = CCC[C@H](N)C(=O)O; Cbz = O=C(OCc1ccccc1)*

One assay in a line: qHTS profiling of the MIPE4 collection as inhibitors of Plasmodium falciparum (DD2) proliferation (Rep 2) (AID 743346). The conditions noted are these: P. falciparum Dd2 in erythrocytes, SYBR Green DNA, 72 h; at 28.5 µM unless noted. In short, it runs like this: (§1)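 Parasite DNA was quantified by SYBR Green I fluorescence (ex 485, em 535 nm) after overnight lysis in saponin/Triton buffer at room temperature. Cultures at 0.3% parasitemia and 2.5% hematocrit were first exposed to compound for 72 h at 37 C; signals were normalised to artemisinin (0.29 uM) and vehicle wells.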
For `CC(Oc1ccc(O)cc1)(P(=O)(O)O)P(=O)(O)O`, the parasite growth, % of control (lower = inhibition) was determined as 64.2%.
On the same count and under the same terms, the value for `CNC(=O)c1ccc(Nc2cc(Nc3ccccc3S(=O)(=O)C(C)C)c3cc[nH]c3n2)nc1` was 12.7%; that for `O=[N+]([O-])c1cn2c(n1)OC[C@@H](OCc1ccc(OC(F)(F)F)cc1)C2` was 155% and 70.1%; that for `O=C(c1ccc(F)cc1)N1CCC[C@H](c2nc(-c3ccc(F)cc3)no2)C1` was 70.9%.
On to `CCN(CC)CCNC(=O)c1c(C)[nH]c(C=C2C(=O)Nc3ccc(F)cc32)c1C`, for which the parasite growth, % of control (lower = inhibition) stood at 16% [at 57.5 µM].
For `CCN(CC)Cc1ccc2cc(COC(=O)Nc3ccc(C(=O)NO)cc3)ccc2c1`, the parasite growth, % of control (lower = inhibition) is 6.48%.
On the same count and under the same terms, the value for `Cc1cn([C@@H]2O[C@H](CO)[C@@H](O)[C@H]2F)c(=O)[nH]c1=O` was 78.6%.
Regarding `Cc1[nH]c(C=C2C(=O)Nc3ccccc32)c(C)c1CCC(=O)O`, the parasite growth, % of control (lower = inhibition) was found to be 138%.
As to `N#CC(=C(O)c1ccc(Cl)cc1Cl)c1nc2cc(Cl)ccc2c(=O)[nH]1`, the parasite growth, % of control (lower = inhibition) amounted to 99%.
Same read-out and setting: then `CC(C)[C@H](CO)Nc1nc(Nc2cccc(Cl)c2)c2ncn(C(C)C)c2n1`, with 17.2%; and `C=Cc1c(C)c2cc3nc(cc4[nH]c(cc5nc(cc1[nH]2)C(C)=C5CCC(=O)O)c(CCC(=O)OC)c4C)[C@@]1(C)C3=CC=C(C(=O)OC)[C@H]1C(=O)OC`, with 6.94%; and `CCCCCCCCCCCC(CC1OC(=O)C1CCCCCC)OC(=O)C(CC(C)C)NC=O` (centres undefined), with 17%.
With `C[C@H](O)[C@@H]1C(=O)N2C(C(=O)O)=C(S[C@@H]3CN[C@H](CNS(N)(=O)=O)C3)[C@@H](C)[C@@H]12`, the parasite growth, % of control (lower = inhibition) is 82.6%.
As for `Cc1noc(-c2ccc(CSCCC(=O)O)cc2)c1NC(=O)OC(C)c1ccccc1Cl` (centres undefined), the parasite growth, % of control (lower = inhibition) amounted to 49.9%.
Take `Cc1ccc2nc(NCCN)c3ncc(C)n3c2c1`: the parasite growth, % of control (lower = inhibition) turned out to be 33.4%.
Same read-out and setting: the value for `N[C@H]1CN(c2c(F)cc3c(=O)c(C(=O)O)cn(C4C[C@@H]4F)c3c2Cl)CC12CC2` (some centres undefined) was 27.8%; that for `O=C(C=Cc1ccc(CN(CCO)CCc2c[nH]c3ccccc23)cc1)NO` was 8.38%; that for `CC(=O)NC(CS)C(=O)O` (centres undefined) was 118%.
For the molecule `COc1cccc2c1C(=O)c1c(O)c3c(c(O)c1C2=O)C[C@@](O)(C(C)=O)C[C@H]3O[C@H]1C[C@H](N)[C@H](O)[C@H](C)O1`, the parasite growth, % of control (lower = inhibition) was 6.6%.
On the same count and under the same terms, the value for `Cn1cnc(=N)c2[nH]cnc21` was 7.19%; that for `c1cncc(CN2CCC(n3ncc4c(N5CCOCC5)nc(-c5ccc6[nH]ccc6c5)nc43)CC2)c1` was 18.3%; that for `CC(C(C)N1CC(=O)NC(=O)C1)N1CC(=O)NC(=O)C1` (centres undefined) was 105%.
On the same count and under the same terms, the value for `CC1=C(C(=O)Nc2cc3cn[nH]c3cc2F)C(c2ccc(Cl)cc2F)N=C(c2ccnc(Cl)c2)N1` (centres undefined) was 21.1%; that for `CCN(C(=O)c1c(O)c2c(Cl)cccc2n(C)c1=O)c1ccccc1` was 78.3%.
Take `O=C(CCCCCCC(=O)Nc1cccnc1)NO`: the parasite growth, % of control (lower = inhibition) turned out to be 7.99%.
The same measure, in the same setting: then `CN1CCCN(C(=O)c2cccc(-c3ccc(C=C4C(=O)Nc5ccc(Cl)cc54)o3)c2)CC1`, with 6.52%.
For the molecule `CCCc1nc(C(C)(C)O)c(C(=O)O)n1Cc1ccc(-c2ccccc2-c2nn[nH]n2)cc1`, the parasite growth, % of control (lower = inhibition) was 84.2%.
For the molecule `O=C(NCc1ccccc1)[C@H](Cc1ccccc1)NC(=O)[C@@H]1O[C@@H]1C(=O)NCCc1ccc(O)cc1`, the parasite growth, % of control (lower = inhibition) amounted to 16.7%.
With `CCC[C@@H](C=O)NC(=O)[C@H](CC(C)C)NC(=O)[C@H](CC(C)C)NC(=O)OCc1ccccc1` (Cbz-Leu-Leu-[Nva]-aldehyde), the parasite growth, % of control (lower = inhibition) amounted to 7.93%.
`COc1ccc2c(c1OC)C(=O)OC2[C@H]1c2c(cc3c(c2OC)OCO3)CCN1C` (some centres undefined): the parasite growth, % of control (lower = inhibition) stood at 20.6%.
On to `C=C[C@@H]1CN2CCC1C[C@H]2[C@H](O)c1ccnc2ccc(OC)cc12` (some centres undefined), for which the parasite growth, % of control (lower = inhibition) is 15.1%.
On the same count and under the same terms, then `COc1ccc(S(=O)(=O)Nc2cccnc2Nc2ccc(O)cc2)cc1`, with 85.5%.
Consider `CC(C)(O)[C@H]1CC[C@@](C)([C@H]2[C@@H](O)C[C@@]3(C)[C@@H]4C[C@H](O[C@@H]5O[C@H](CO)[C@@H](O)[C@H](O)[C@@H]5O)[C@H]5C(C)(C)[C@@H](O[C@@H]6OC[C@@H](O)[C@H](O)[C@@H]6O)CC[C@@]56C[C@@]46CC[C@]23C)O1`, for which the parasite growth, % of control (lower = inhibition) was found to be 89.1%.
Turning to `O=C1c2c(O)cccc2[C@@H]([C@@H]2O[C@H](CO)[C@@H](O)[C@H](O)[C@H]2O)c2cc(CO)cc(O)c21`, the parasite growth, % of control (lower = inhibition) stood at 80.5%.
Regarding `CC(O)(C#Cc1ccc2c(c1)N(c1nc(N)ncc1Cl)CC2)c1nccs1` (centres undefined), the parasite growth, % of control (lower = inhibition) stood at 22.8%.
In the case of `C=CCNc1c(O)cc2c(O)c1C[C@@H](C)C[C@H](OC)[C@@H](O)[C@@H](C)C=C(C)[C@H](OC(N)=O)[C@@H](OC)C=CC=C(C)C(=O)N2`, the parasite growth, % of control (lower = inhibition) amounted to 11.1%.
For the molecule `c1cc(N[C@@H]2CCNC2)nc(-c2cnc3ccc(-c4cn[nH]c4)cn23)c1`, the parasite growth, % of control (lower = inhibition) turned out to be 9.64%.

The nature of another assay: qHTS profiling of the MIPE4 collection as inhibitors of Plasmodium falciparum (HB3) proliferation (AID 743347).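 Further: plate controls were DMSO vehicle wells for no effect and artemisinin wells for full effect.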 The conditions noted are these: P. falciparum HB3 in erythrocytes, SYBR Green DNA, 72 h; at 28.5 µM unless noted. The essentials: as §1
Take `CC(Oc1ccc(O)cc1)(P(=O)(O)O)P(=O)(O)O`: the growth, % of control is 98.7%.
`CNC(=O)c1ccc(Nc2cc(Nc3ccccc3S(=O)(=O)C(C)C)c3cc[nH]c3n2)nc1` came in with a growth, % of control of 2.73%.
The same measure, in the same setting: the value for `O=[N+]([O-])c1cn2c(n1)OC[C@@H](OCc1ccc(OC(F)(F)F)cc1)C2` was 98.1% and 86.3%.
Consider `O=C(c1ccc(F)cc1)N1CCC[C@H](c2nc(-c3ccc(F)cc3)no2)C1`, for which the growth, % of control worked out at 82.2%.
Still for that read-out and setting: then `CCN(CC)CCNC(=O)c1c(C)[nH]c(C=C2C(=O)Nc3ccc(F)cc32)c1C`, with 5.65% [at 57.5 µM]; and `CCN(CC)Cc1ccc2cc(COC(=O)Nc3ccc(C(=O)NO)cc3)ccc2c1`, with 7.88%.
Same read-out and setting: the value for `Cc1cn([C@@H]2O[C@H](CO)[C@@H](O)[C@H]2F)c(=O)[nH]c1=O` was 323%; that for `Cc1[nH]c(C=C2C(=O)Nc3ccccc32)c(C)c1CCC(=O)O` was 27.3%.
As to `N#CC(=C(O)c1ccc(Cl)cc1Cl)c1nc2cc(Cl)ccc2c(=O)[nH]1`, the growth, % of control stood at 74%.
As to `CC(C)[C@H](CO)Nc1nc(Nc2cccc(Cl)c2)c2ncn(C(C)C)c2n1`, the growth, % of control was found to be 5.25%.
Same read-out and setting: the value for `C=Cc1c(C)c2cc3nc(cc4[nH]c(cc5nc(cc1[nH]2)C(C)=C5CCC(=O)O)c(CCC(=O)OC)c4C)[C@@]1(C)C3=CC=C(C(=O)OC)[C@H]1C(=O)OC` was 4.7%; that for `CCCCCCCCCCCC(CC1OC(=O)C1CCCCCC)OC(=O)C(CC(C)C)NC=O` (centres undefined) was 3.37%.
The same measure, in the same setting: then `C[C@H](O)[C@@H]1C(=O)N2C(C(=O)O)=C(S[C@@H]3CN[C@H](CNS(N)(=O)=O)C3)[C@@H](C)[C@@H]12`, with 87.8%.
The same measure, in the same setting: then `Cc1noc(-c2ccc(CSCCC(=O)O)cc2)c1NC(=O)OC(C)c1ccccc1Cl` (centres undefined), with 61.1%; and `Cc1ccc2nc(NCCN)c3ncc(C)n3c2c1`, with 81.1%; and `N[C@H]1CN(c2c(F)cc3c(=O)c(C(=O)O)cn(C4C[C@@H]4F)c3c2Cl)CC12CC2` (some centres undefined), with 10%.
Molecule `O=C(C=Cc1ccc(CN(CCO)CCc2c[nH]c3ccccc23)cc1)NO` had a growth, % of control of 2.54%.
On the same count and under the same terms, then `CC(=O)NC(CS)C(=O)O` (centres undefined), with 60.7%.
The same measure, in the same setting: the value for `COc1cccc2c1C(=O)c1c(O)c3c(c(O)c1C2=O)C[C@@](O)(C(C)=O)C[C@H]3O[C@H]1C[C@H](N)[C@H](O)[C@H](C)O1` was 6.78%.
Turning to `Cn1cnc(=N)c2[nH]cnc21`, the growth, % of control was determined as 3.51%.
In the case of `c1cncc(CN2CCC(n3ncc4c(N5CCOCC5)nc(-c5ccc6[nH]ccc6c5)nc43)CC2)c1`, the growth, % of control is 8.55%.
The molecule `CC(C(C)N1CC(=O)NC(=O)C1)N1CC(=O)NC(=O)C1` (centres undefined) came in with a growth, % of control of 98.2%.
In turn, `CC1=C(C(=O)Nc2cc3cn[nH]c3cc2F)C(c2ccc(Cl)cc2F)N=C(c2ccnc(Cl)c2)N1` (centres undefined) had a growth, % of control of 10.9%.
The same measure, in the same setting: then `CCN(C(=O)c1c(O)c2c(Cl)cccc2n(C)c1=O)c1ccccc1`, with 102%; and `O=C(CCCCCCC(=O)Nc1cccnc1)NO`, with 4.47%.
The same measure, in the same setting: the value for `CN1CCCN(C(=O)c2cccc(-c3ccc(C=C4C(=O)Nc5ccc(Cl)cc54)o3)c2)CC1` was 4.36%; that for `CCCc1nc(C(C)(C)O)c(C(=O)O)n1Cc1ccc(-c2ccccc2-c2nn[nH]n2)cc1` was 61.6%.
Regarding `O=C(NCc1ccccc1)[C@H](Cc1ccccc1)NC(=O)[C@@H]1O[C@@H]1C(=O)NCCc1ccc(O)cc1`, the growth, % of control came out at 33.6%.
As for `CCC[C@@H](C=O)NC(=O)[C@H](CC(C)C)NC(=O)[C@H](CC(C)C)NC(=O)OCc1ccccc1` (Cbz-Leu-Leu-[Nva]-aldehyde), the growth, % of control amounted to 3.3%.
The same measure, in the same setting: then `COc1ccc2c(c1OC)C(=O)OC2[C@H]1c2c(cc3c(c2OC)OCO3)CCN1C` (some centres undefined), with 16.4%; and `C=C[C@@H]1CN2CCC1C[C@H]2[C@H](O)c1ccnc2ccc(OC)cc12` (some centres undefined), with 12.1%.
Still for that read-out and setting: then `COc1ccc(S(=O)(=O)Nc2cccnc2Nc2ccc(O)cc2)cc1`, with 51.4%; and `CC(C)(O)[C@H]1CC[C@@](C)([C@H]2[C@@H](O)C[C@@]3(C)[C@@H]4C[C@H](O[C@@H]5O[C@H](CO)[C@@H](O)[C@H](O)[C@@H]5O)[C@H]5C(C)(C)[C@@H](O[C@@H]6OC[C@@H](O)[C@H](O)[C@@H]6O)CC[C@@]56C[C@@]46CC[C@]23C)O1`, with 81.9%; and `O=C1c2c(O)cccc2[C@@H]([C@@H]2O[C@H](CO)[C@@H](O)[C@H](O)[C@H]2O)c2cc(CO)cc(O)c21`, with 99.2%.
On the same count and under the same terms, then `CC(O)(C#Cc1ccc2c(c1)N(c1nc(N)ncc1Cl)CC2)c1nccs1` (centres undefined), with 5.79%.
In turn, `C=CCNc1c(O)cc2c(O)c1C[C@@H](C)C[C@H](OC)[C@@H](O)[C@@H](C)C=C(C)[C@H](OC(N)=O)[C@@H](OC)C=CC=C(C)C(=O)N2` returned a growth, % of control of 8.78%.
The same measure, in the same setting: the value for `c1cc(N[C@@H]2CCNC2)nc(-c2cnc3ccc(-c4cn[nH]c4)cn23)c1` was 3.77%.
